An excerpt weighted towards active compounds, which were near 2.7% of everything screened.
GSIS activator: primary screen for activators of insulin secretion dependent on glucose, INS-1E cells, GLuc reporter luminescence | AID 743287 | INS-1E GLuc reporter insulin secretion, 2-3 h | activation, % at 16.6 µM | hit rate 0.61% among 370,000;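 active = lowest replicate activation of at least 40%, so every replicate reaches that level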;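 also: 0% = median of neutral control wells and 100% = median of IBMX positive control wells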
Env fusion inh: blocks HIV Env-driven cell-cell fusion; HeLa-JRFL Env/CEM21 cell fusion, luciferase; hit rate 1.1% among 360,000; inhibition, % at 12.3 µM; AID 651610;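 active = mean replicate inhibition score of at least 50 and every replicate individually at or above 50; inconclusive = only one of the two criteria met; inactive = mean below 50 and not all replicates reaching 50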;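 also: 0% = plate neutral controls and 100% = maraviroc near 300 nM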
Wnt act: activators of Wnt/beta-catenin signaling. hit rate 1.2% among 300,000. AID 743398. activation, % at 9.35 µM. Wnt/beta-catenin reporter cell assay, activator, plate reader; in the data active = activation above about 30%, passing the limit was not always enough; inconclusive = no clear call, values can overlap the other calls;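 also: 0% = neutral control wells and 100% = positive control wells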
MITF act: activators of MITF-driven TRPM1 promoter activity in SK-MEL-5 cells | SK-MEL-5 TRPM1-promoter luciferase, 24 h; % of positive control, neutral wells = 0 | activation, % at 12.5 µM | hit rate 0.75% among 300,000 | AID 588334;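 active = mean activation of at least 80% with every replicate also reaching 80%; inconclusive = mean reaches 80% but some replicate falls short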;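 also: 0% = neutral control wells and 100% = parthenolide positive control wells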
F508del corr: CFTR F508del correction in bronchial cells. CFBE cells, YFP halide quenching; stimulated with forskolin plus potentiator P3; % fluorescence drop versus neutral controls. hit rate 0.36% among 350,000. activity (quench increase), % at 7.58 µM;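 active = mean added fluorescence quench of at least 8% versus neutral control, with both replicates also reaching 8%; inconclusive = only one of the mean or replicate conditions met; inactive = mean below 8% and not both replicates reaching 8%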;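 also: cells transiently co-express mutant CFTR-F508del with the halide-sensitive YFP; corrector assay measuring rescue of mutant channel to the surface after 24 h compound exposure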
Active calls of the source: *; [ ] = another dose, or the depositor's remark.

How did O=[N+]([O-])c1cc(C=NN2CCCCCC2)ccc1Cl do in these assays?
Env fusion inh: -64.2; Wnt act: 40.1*; MITF act: 48.8; F508del corr: 6.9

How did O=c1cc(-c2ccccc2Cl)oc2cc(O)cc(O)c12 do in these assays?
GSIS activator: 2.8; Env fusion inh: -81.9; Wnt act: -2.4; MITF act: 40.1; F508del corr: 2.7

How did COC(=O)[C@H]1[C@H](CO)[C@H]2Cn3c(ccc(/C=C/c4ccccc4)c3=O)[C@H]2N1C(=O)C1CCCC1 do in these assays?
GSIS activator: -7.5; Env fusion inh: 3.2[16.7 µM]

How did O=C(NN=C(c1ccccc1)c1ccccc1)C(CCl)C1CCCCC1 (stereo unspecified) do in these assays?
GSIS activator: -7.5; Env fusion inh: -19.9; Wnt act: 0.7; MITF act: -8.4; F508del corr: -2.5

What do the screens show for `c1cc2c(cc1C1=NNC(=NC3CC3)SC1)OCCO2`?
GSIS activator: -3.9; Env fusion inh: 65.4*; Wnt act: -6.6; MITF act: -94.3; F508del corr: -2.7

What do the screens show for `COc1ccc(/C=C/C(=O)NC(=S)NNC(=O)c2c(-c3ccccc3)noc2C)cc1`?
GSIS activator: -20.8; Env fusion inh: 90.6*; Wnt act: -1.0; MITF act: -6.1

What do the screens show for `CC1=C/C(=C\C=C(C#N)C#N)N(C)c2ccccc21`?
GSIS activator: -3.5; Env fusion inh: -153.1; Wnt act: 0.6; F508del corr: 10.2*

How did O=C1c2cccc3c(O)ccc(c23)C(=O)N1Cc1ccco1 do in these assays?
GSIS activator: -21.5; Env fusion inh: 0.3; Wnt act: -3.4; F508del corr: 26.7*

How did O=C(Nc1nnc(C2CC2)s1)c1ccc(Cl)nc1 do in these assays?
GSIS activator: 6.3; Wnt act: 33.8*; MITF act: 46.0; F508del corr: -10.8

What do the screens show for `CC(C)NC(=O)N(C)C[C@H]1OCCCC[C@H](C)Oc2ccc(NC(=O)Nc3ccc(F)cc3)cc2C(=O)N([C@H](C)CO)C[C@@H]1C`?
GSIS activator: -17.0; Env fusion inh: 21.3[16.7 µM]; F508del corr: -1.5

What do the screens show for `COc1ccc2c3c([nH]c2c1)[C@@H](CO)N(C(=O)C1CCCC1)CC31CN(C(=O)c2ccncc2)C1`?
GSIS activator: -1.5; F508del corr: -2.4

How did NC(CCc1ccccc1)c1csc(Nc2ccc(C(F)(F)F)cn2)n1 (stereo unspecified) do in these assays?
GSIS activator: 307.7*; Env fusion inh: 8.2; Wnt act: -2.5; F508del corr: 0.7

How did O=[N+]([O-])c1cc(C(F)(F)F)ccc1NCCCCNS(=O)(=O)c1ccc2ccccc2c1 do in these assays?
Env fusion inh: 62.3*; MITF act: -5.8

What do the screens show for `CC(=O)N(C)C[C@@H]1OCc2ccccc2-c2ccccc2C(=O)N([C@@H](C)CO)C[C@@H]1C`?
GSIS activator: 19.1; Env fusion inh: -5.8[16.7 µM]; F508del corr: -3.6

What do the screens show for `S=C(c1ccc(-c2cccc(Cl)c2)o1)N1CCCCC1`?
GSIS activator: -5.4; Env fusion inh: -103.1; Wnt act: 40.2*; MITF act: 93.4*; F508del corr: 1.4

How did CN(C)C(=O)c1ccc(-c2ccc([C@H]3[C@@H](CO)N4CCCCN(C(=O)C5CCC5)C[C@H]34)cc2)cc1 do in these assays?
F508del corr: -3.1

How did C[C@@H]1CN([C@H](C)CO)C(=O)c2cccc(NC(=O)C3CCOCC3)c2O[C@H]1CN(C)C(=O)NC1CCCCC1 do in these assays?
GSIS activator: 16.4; Env fusion inh: 4.4[16.7 µM]; F508del corr: 2.4

How did Cc1ccccc1OCc1nc2ccccc2c(=O)n1/N=C/c1c[nH]c2ccccc12 do in these assays?
GSIS activator: -1.0; Wnt act: 0.7; MITF act: 15.0; F508del corr: 4.0

Results for Cc1nnc2sc(-c3ccc(N(C)C)cc3)nn2c1=O ?
GSIS activator: -6.4; Env fusion inh: -22.4; Wnt act: 24.4; MITF act: 108.7*; F508del corr: 4.6

What do the screens show for `COCCNC(=S)NC(=O)c1ccc(C(C)(C)C)cc1`?
GSIS activator: -20.5; Env fusion inh: -19.4; Wnt act: 18.5; MITF act: 87.1*; F508del corr: -2.5

How did O=C(CSc1nc2ccccc2[nH]1)c1ccc2c(c1)OCO2 do in these assays?
Env fusion inh: -65.7; Wnt act: 54.4*

How did NC1=NC[C@H](Cc2ccccc2)N1CCCCC1CCCCC1 do in these assays?
GSIS activator: 469.5*; Env fusion inh: 18.6; Wnt act: -4.6; MITF act: 6.7; F508del corr: -1.3

How did O=C(C1CCCC1)N1CC2(C1)[C@H](c1ccccc1)[C@@H](CO)N2Cc1cncnc1 do in these assays?
GSIS activator: 8.7; Env fusion inh: -17.8[16.7 µM]; F508del corr: 1.1

How did COc1ccc(-c2cc(C(=O)NNC(=S)NC(=O)c3c(-c4ccccc4)noc3C)[nH]n2)cc1 do in these assays?
GSIS activator: -2.8; Env fusion inh: 69.4*; Wnt act: -4.2; MITF act: 8.5; F508del corr: -3.3

What do the screens show for `C=C1CCN(C(CC(C)C)C(=O)OC)S(=O)(=O)c2ccccc21` (stereo unspecified)?
GSIS activator: -38.4; Env fusion inh: 21.7; Wnt act: -1.6; MITF act: -6.1; F508del corr: -2.0

What do the screens show for `CN(C)C(=O)c1cccc(-c2ccc([C@@H]3[C@H](CO)N4C(=O)CN(C(=O)C5CCCC5)C[C@@H]34)cc2)c1`?
GSIS activator: -5.6; F508del corr: -0.9

What do the screens show for `O=C(C[C@@H]1CC[C@@H]2[C@H](COC[C@@H](O)CN2C(=O)Nc2ccc(Cl)cc2)O1)NC1Cc2ccccc2C1`?
GSIS activator: -16.9; F508del corr: 0.0

Results for COc1ccc(NC(=O)Nc2cccc3c2O[C@@H](CN(C)S(=O)(=O)c2cccs2)[C@H](C)CN([C@@H](C)CO)C3=O)cc1 ?
GSIS activator: 10.4; Env fusion inh: -14.9[16.7 µM]; F508del corr: 0.8

Results for COC(=O)[C@H](Cc1ccccc1)NC(=O)NCc1ccc(C)cc1 ?
GSIS activator: -22.7; Env fusion inh: -2.6; Wnt act: 51.2*; F508del corr: -1.1

How did O=C1/C(=C/c2cccc([N+](=O)[O-])c2)CSc2ccc(Cl)cc21 do in these assays?
GSIS activator: -1.6; Env fusion inh: 61.5*; Wnt act: -0.3; MITF act: 18.0; F508del corr: 3.3

Results for CCOC(=O)/C=C/[C@H]1CC2(CCO1)SCCCS2 ?
GSIS activator: -2.9; Env fusion inh: 69.3*; Wnt act: 25.9; MITF act: 71.3; F508del corr: -2.1

What do the screens show for `COc1cc2c(C#CCCO)c(-c3ccsc3)oc(=O)c2cc1OC`?
GSIS activator: 14.7; Env fusion inh: -15.2; Wnt act: 3.3; MITF act: -17.9; F508del corr: 13.7*

Results for O=S(=O)(Nc1ccc(-c2ccc3nncn3n2)cc1)c1ccc(Cl)s1 ?
GSIS activator: 19.5; Env fusion inh: 5.1; Wnt act: -0.4; MITF act: 2.4; F508del corr: 3.2

How did COc1ccc(NC(=O)Nc2ccc3c(c2)C(=O)N([C@@H](C)CO)C[C@@H](C)[C@H](CN(C)Cc2ccc(Cl)c(Cl)c2)OCCCC[C@H](C)O3)cc1 do in these assays?
GSIS activator: -4.8; Env fusion inh: 59.9*[16.7 µM]; F508del corr: 2.5

Results for Cc1cccc(C(=O)OCC(=O)N2CCCCCC2)c1C ?
GSIS activator: -0.8; Env fusion inh: -70.0; Wnt act: 34.3*; MITF act: 79.0; F508del corr: -0.6

High-throughput results as filed in PubChem.
